Assay results from a collection of fitness landscapes (doi:10.1016/j.celrep.2020.107928).
In all, about 81,000 sequences were measured (“one-hybrid fitness for binding NBS DNA”: median about -0.1, highest 2% from about 0.36 on). The sample holds the highest values, similar sequences and a random draw of the others, so the mix is not that of the screen.

B1: Caulobacter ParB omega fusion; a variant is named by its letters at X, in order, B8GW30 (parent)
chain: MESVVVGEPGMSEGRRGLGRGLSALLGEVDAAPAQAPGEQLGGSREAPIEILQRNPDQPRRTFREEDLEDLSNSIREKGVLQPILVRPSPDTAGEYQIVAGERAWRAAQRAGLKTVPIMVRELDDLAVLEIGIIENVQRADLNVLEEALSYKVLMEKFERTQENIAQTIGKSXSHVANXMRLLXLPDEVQSYLVSGELTAXHARAIAAAADPVALAKQIIEGGLSVRETEALARKAPNLSAGKSKGGRPPRVKDTDTQALESDLSSVLGLDVSIDHRGSTGTLTITYATLEQLDDLCNRLTRGI

Variants of: B1
Test: one-hybrid fitness for binding NBS DNA (the Noc-binding site; scaled: cognate 1, non-cognate 0); higher = stronger binding
Details: with NBS DNA site
Procedure, shortened: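 Bacterial one-hybrid selection in E. coli USO rpoZ- hisB- pyrF- with a HIS3 reporter carrying the site 19 bp from the promoter, screening Caulobacter ParB libraries with four specificity codons randomised (NNS). Cells grew 48 hours at 37°C on M9-minus-histidine plus 0.1 mM IPTG and 5 mM 3-AT. Plasmids before and after selection were Illumina-sequenced, three replicate libraries pooled, and variants under 10 reads dropped. Fitness is the log change in variant-to-wild-type read ratio, rescaled to cognate 1, non-cognate 0.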

Variant | one-hybrid fitness for binding NBS DNA
WSSW | ≤ 0.2
LFHV | ≤ 0.2
YELS | ≤ 0.2
IALF | ≤ 0.2
ESMD | ≤ 0.2
RSFQ | ≤ 0.2
RRDH | 0.371
RRND | ≤ 0.2
RRDN | ≤ 0.2
RRNH | 0.63
RRNP | ≤ 0.2
RCDH | ≤ 0.2
RRNN | 0.493
RCNN | ≤ 0.2
ANST | ≤ 0.2
CRRH | ≤ 0.2
RNTT | 0.215
DAPG | ≤ 0.2
GCTC | ≤ 0.2
QTHI | 0.228
QNEM | ≤ 0.2
WTRW | ≤ 0.2
TLWY | ≤ 0.2
RRAF | ≤ 0.2

Variant | one-hybrid fitness for binding NBS DNA
RRAT | 0.782
RRFQ | 0.267
RRAC | 0.328
RRFT | 0.777
RRFG | 0.279
SIPE | ≤ 0.2
IQKV | ≤ 0.2
PDCE | ≤ 0.2
FSMS | ≤ 0.2
QQNN | 0.231
QQNT | 0.596
QQDT | 0.428
QQNP | ≤ 0.2
KQDT | ≤ 0.2
QQDF | ≤ 0.2
VNKV | ≤ 0.2
GVQT | ≤ 0.2
RNWC | ≤ 0.2
AVGK | ≤ 0.2
QWGA | ≤ 0.2
QMGA | 0.253
QTYA | 0.427
QSNA | 0.308
QTHA | 0.441

Variant | one-hybrid fitness for binding NBS DNA
QTLA | 0.329
QCNA | 0.369
QPNA | ≤ 0.2
QTPA | ≤ 0.2
QTGA | 0.466
QLHA | ≤ 0.2
QHHA | 0.238
LHCQ | ≤ 0.2
VMLE | ≤ 0.2
LRND | ≤ 0.2
AEHT | ≤ 0.2
QKAA | 0.319
QSCA | ≤ 0.2
QASA | ≤ 0.2
QTCA | 0.378
QCSA | 0.302
QTFA | 0.301
QTQA | 0.432
QCCA | 0.326
QLQA | 0.204
QDQA | ≤ 0.2
QTSA | 0.397
QTAA | 0.44
SFSC | ≤ 0.2

Variant | one-hybrid fitness for binding NBS DNA
PSTY | ≤ 0.2
KYQS | ≤ 0.2
AEHP | ≤ 0.2
CVMI | ≤ 0.2
VVAR | ≤ 0.2
NSNP | ≤ 0.2
SNRD | ≤ 0.2
YAHR | ≤ 0.2
QSAA | 0.273
QAWA | ≤ 0.2
QTKA | 0.708
QPAA | ≤ 0.2
QTWA | 0.367
QTRA | 0.712
NTKA | ≤ 0.2
QCAA | 0.393
QCWA | 0.205
QTVA | 0.317
QTMA | 0.32
QTIA | 0.224
NGIG | ≤ 0.2
PFPE | ≤ 0.2
GKAT | ≤ 0.2
ATEG | ≤ 0.2

Variant | one-hybrid fitness for binding NBS DNA
TRRP | ≤ 0.2
HLQN | ≤ 0.2
QPTA | ≤ 0.2
QTTA | 0.399
QINA | 0.21
QTDA | 0.255
QKDA | ≤ 0.2
QTNA | 0.505
QKNA | 0.378
QCTA | 0.326
QLNA | 0.219
ISCK | ≤ 0.2
MLLV | ≤ 0.2
LQRF | ≤ 0.2
HHLI | ≤ 0.2
LHQS | ≤ 0.2
RPNR | ≤ 0.2
RINH | ≤ 0.2
RIDR | ≤ 0.2
RWDR | ≤ 0.2
RWNR | 0.436
RFNR | 0.325
RINR | 0.524
RCNR | 0.586

Variant | one-hybrid fitness for binding NBS DNA
RSDR | ≤ 0.2
RSNH | 0.223
RWYR | ≤ 0.2
RSNR | 0.526
GSSG | ≤ 0.2
PGTF | ≤ 0.2
LPSK | ≤ 0.2
PGGS | ≤ 0.2
RQIG | ≤ 0.2
MIKI | ≤ 0.2
NGIR | ≤ 0.2
FGEY | ≤ 0.2
RHNR | 0.539
RHDR | 0.216
RHNN | ≤ 0.2
NDST | ≤ 0.2
SAPN | ≤ 0.2
YTYC | ≤ 0.2
NRYR | ≤ 0.2
DRYR | ≤ 0.2
QRYR | 0.924
NRRR | 0.251
NRQR | ≤ 0.2
DRRR | 0.215

Variant | one-hybrid fitness for binding NBS DNA
QRRR | 1.1
QRSF | 0.262
QRSG | 0.339
QRQR | 0.987
QRSR | 0.997
QRQL | 0.255
RCHV | ≤ 0.2
LHEL | ≤ 0.2
TCPE | ≤ 0.2
KYMS | ≤ 0.2
QRGR | 1.04
QRLF | 0.238
DRGR | ≤ 0.2
NRGR | ≤ 0.2
QDCR | ≤ 0.2
QRCR | 0.981
QRLR | 0.945
DRCR | ≤ 0.2
QRDR | 0.679
QRLQ | 0.327
DAMG | ≤ 0.2
RDCF | ≤ 0.2
SWLF | ≤ 0.2
THYV | ≤ 0.2

Variant | one-hybrid fitness for binding NBS DNA
EPRD | ≤ 0.2
AGTM | ≤ 0.2
AMGA | ≤ 0.2
QRNR | 1.03
QRHR | 1.06
DRNR | ≤ 0.2
NRNR | ≤ 0.2
DRHR | ≤ 0.2
NRHR | ≤ 0.2
TTSN | ≤ 0.2
DLQW | ≤ 0.2
DYWR | ≤ 0.2
QHFS | ≤ 0.2
QHFN | ≤ 0.2
QHAN | ≤ 0.2
QHFR | 0.408
QHAR | 0.523
QHAH | ≤ 0.2
GISW | ≤ 0.2
ACMF | ≤ 0.2
RFMI | ≤ 0.2
EHLG | ≤ 0.2
SCYH | ≤ 0.2
MRMG | ≤ 0.2

Variant | one-hybrid fitness for binding NBS DNA
RYYT | 0.349
RYKT | 0.604
RYNP | ≤ 0.2
RYPT | ≤ 0.2
RYDT | 0.204
RYVT | 0.229
RYRT | 0.664
RYWT | 0.281
RYNT | 0.514
RYLH | ≤ 0.2
RYLD | ≤ 0.2
RYLT | 0.366
LHLS | ≤ 0.2
ILDG | ≤ 0.2
GDTF | ≤ 0.2
TMRI | ≤ 0.2
MQPC | ≤ 0.2
MRDI | ≤ 0.2
WQSY | ≤ 0.2
RYAH | ≤ 0.2
RYCC | ≤ 0.2
RYAT | 0.461
RYCG | ≤ 0.2
RYFT | ≤ 0.2

Variant | one-hybrid fitness for binding NBS DNA
RYCT | 0.372
TALL | ≤ 0.2
HITC | ≤ 0.2
LYGC | ≤ 0.2
QTWH | ≤ 0.2
QTWD | ≤ 0.2
DTRT | ≤ 0.2
QTRT | 0.891
QHWN | ≤ 0.2
NTRT | ≤ 0.2
QTYT | 0.572
QHWT | 0.375
QTWT | 0.543
QHWD | ≤ 0.2
DQMC | ≤ 0.2
HTHS | ≤ 0.2
SPAK | ≤ 0.2
IRFR | ≤ 0.2
WCIR | ≤ 0.2
QTSF | ≤ 0.2
QTST | 0.61
QTNP | ≤ 0.2
QTSC | 0.214
QTNT | 0.71

Variant | one-hybrid fitness for binding NBS DNA
QTDT | 0.448
QTND | 0.227
QPWT | ≤ 0.2
QCWT | 0.461
QSWT | 0.348
IHPM | ≤ 0.2
MVSY | ≤ 0.2
TTTW | ≤ 0.2
HGWD | ≤ 0.2
LSVE | ≤ 0.2
EWQK | ≤ 0.2
GLRI | ≤ 0.2
TRMF | ≤ 0.2
IGRY | ≤ 0.2
TRSQ | ≤ 0.2
TPKT | ≤ 0.2
TPVR | 0.513
TTSQ | ≤ 0.2
TPKR | 0.351
TPVT | 0.375
TPKQ | ≤ 0.2
TCVR | ≤ 0.2
TCVT | ≤ 0.2
TSSQ | 0.493

Variant | one-hybrid fitness for binding NBS DNA
TSVQ | ≤ 0.2
TPVQ | 0.763
VMCN | ≤ 0.2
SSHR | 0.261
WIIS | ≤ 0.2
QDAC | ≤ 0.2
YRCS | ≤ 0.2
QPDL | ≤ 0.2
QYVG | ≤ 0.2
RKCC | ≤ 0.2
HGRR | ≤ 0.2
EGQR | ≤ 0.2
QHIA | ≤ 0.2
QAVA | ≤ 0.2
QMIA | ≤ 0.2
QHVA | ≤ 0.2
QMVA | ≤ 0.2
QMKA | 0.596
QCKA | 0.608
QAKA | 0.521
QPKA | ≤ 0.2
QIKA | 0.351
QHKA | 0.597
QALA | ≤ 0.2

Variant | one-hybrid fitness for binding NBS DNA
NDTL | ≤ 0.2
YAKI | ≤ 0.2
LRRN | ≤ 0.2
TCKG | ≤ 0.2
WGAS | ≤ 0.2
PPRC | ≤ 0.2
QLLA | ≤ 0.2
QKPA | ≤ 0.2
QSVA | ≤ 0.2
QSKA | 0.558
QLVA | ≤ 0.2
QWKA | ≤ 0.2
QKVA | ≤ 0.2
QLKA | 0.466
QKKA | 0.577
AVKE | ≤ 0.2
NQRA | ≤ 0.2
FGAF | ≤ 0.2
